The source of these data is PubChem BioAssay.

SMILES strings stand for the structures. A number with no mark means an inactive call. The list shows a part of the results. Activity calls are given as the source filed them. Rule as the data show it, unless noted: active = inhibition above about 25%; inactive = the rest.

The target of assay [1] is Nuclear receptor coactivator 1 (Homo sapiens) (UniProt Q15788). The assay can be described thus: NCOA1 GAL4-fusion reporter inhibition – cell-based, luminescence, quadruplicate, confirmation (AID 588820;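 active = mean inhibition above 46.68%, the untreated control wells mean plus 3 SD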;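 also: 0% = DMSO wells and 100% = gossypol 36 µM treated wells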). The conditions noted are these: HEK293 GAL4-SRC1 luciferase reporter, at 3.6 µM, active compounds read high.
Assay [2] can be described thus: repression of VP16-driven luciferase reporter – cell-based, luminescence, high throughput, counter-screen for SRC1 inhibitor project (AID 588824). The conditions noted are these: cell-based VP16 transactivation luciferase luminescence; at 3.6 µM; active compounds read high.
A short description of assay [3]: StAR promoter reporter inhibitors, counter-screen for LRH-1 inverse agonist project, cell-based, luminescence, high throughput (AID 651611; in the data active = inhibition above about 28%). As to conditions: StAR promoter luciferase reporter counterscreen, at 3.6 µM, active compounds read high.
Assay [4] has as its target Nuclear receptor subfamily 5 group A member 2 (Homo sapiens) (UniProt O00482). The assay can be described thus: NR5A2 activity suppression in reporter cells – cell-based, luminescence, confirmation (AID 651613; in the data active = inhibition above about 42%;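 also: HEK293T cells co-transfected with LRH-1 and StAR promoter luciferase reporter; 0% = vehicle wells and 100% = parental cells lacking receptor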). As to conditions: cell-based LRH-1 luciferase reporter, inverse agonism; at 3.6 µM; active compounds read high.
Assay [5] has as its target Steroidogenic factor 1 (Homo sapiens) (UniProt Q13285). The assay can be described thus: inverse agonism at SF1 nuclear receptor – cell-based, luminescence, high throughput, counter-screen for LRH-1 inverse agonist project (AID 651614; in the data active = inhibition above about 44%;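 also: cells cotransfected with StAR promoter reporter and SF1 expression vector; 0% = vehicle on cells with receptor and 100% = vehicle on cells lacking receptor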). The conditions noted are these: cell-based SF1 luciferase reporter, at 3.6 µM, active compounds read high.
Assay [6] in a line: compounds suppressing VP16-driven luciferase signal – cell-based, luminescence, high throughput, counter-screen for LRH-1 inverse agonist project (AID 651615; in the data active = inhibition above about 33%). The conditions noted are these: Gal4-VP16 luciferase reporter cells, at 3.6 µM, active compounds read high.
Assay [7] concerns the target Photoreceptor-specific nuclear receptor (Homo sapiens) (UniProt Q9Y5X4). The assay can be described thus: retest of NR2E3-NCOR disrupting agonists – cell-based, luminescence, CHO-S two-hybrid, confirmation (AID 624378;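 active = average inhibition above a cutoff equal to the mean inhibition of all tested compounds plus one SD, cut at about 70% in these data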;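 also: 0% = DMSO in NR2E3 cells and 100% = DMSO in cells lacking NR2E3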). As to conditions: CHO-S mammalian two-hybrid NR2E3-NCOR, luciferase luminescence; at 3.98 µM; active compounds read high.
Assay [8] is described as follows: nonselective effects on VP16 transactivation – cell-based, luminescence, CHO-S, high throughput, counter-screen for NR2E3 agonist project, confirmation (AID 624379;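 active = mean inhibition above a cutoff equal to the average over all tested compounds plus one standard deviation, cut at about 70% in these data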;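 also: 0% = DMSO with VP16-transfected cells and 100% = DMSO with cells lacking VP16; higher means less reporter light so more repression of VP16 activity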). The conditions noted are these: CHO-S GAL4-VP16 luciferase reporter, at 3.98 µM, active compounds read high.
Assay [9] can be described thus: VP16-driven transactivation reporter suppression – cell-based, luminescence, HEK293, counter-screen for COUP-TFII antagonist project (AID 687007; in the data active = inhibition above about 13%). As to conditions: HEK293 Gal4-VP16 luciferase reporter, at 8.5 µM, active compounds read high.
Assay [10] concerns the target COUP transcription factor 2 (Homo sapiens) (UniProt P24468). Kind of assay: retest of COUP-TFII reporter suppressors – cell-based, luciferase reporter, HEK293, triplicate, confirmation (AID 687008;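 active = mean inhibition over three repeats above a set limit taken from the earlier primary screen, cut at about 38% in these data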;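 also: 100% = cells given the luciferase reporter alone without the COUP-TF2 vector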). The conditions noted are these: HEK293 NGFI-A luciferase reporter, luminescence; at 8.5 µM; active compounds read high.

Chain of Nuclear receptor subfamily 5 group A member 2 (Homo sapiens) (O00482 whole entry, looked up): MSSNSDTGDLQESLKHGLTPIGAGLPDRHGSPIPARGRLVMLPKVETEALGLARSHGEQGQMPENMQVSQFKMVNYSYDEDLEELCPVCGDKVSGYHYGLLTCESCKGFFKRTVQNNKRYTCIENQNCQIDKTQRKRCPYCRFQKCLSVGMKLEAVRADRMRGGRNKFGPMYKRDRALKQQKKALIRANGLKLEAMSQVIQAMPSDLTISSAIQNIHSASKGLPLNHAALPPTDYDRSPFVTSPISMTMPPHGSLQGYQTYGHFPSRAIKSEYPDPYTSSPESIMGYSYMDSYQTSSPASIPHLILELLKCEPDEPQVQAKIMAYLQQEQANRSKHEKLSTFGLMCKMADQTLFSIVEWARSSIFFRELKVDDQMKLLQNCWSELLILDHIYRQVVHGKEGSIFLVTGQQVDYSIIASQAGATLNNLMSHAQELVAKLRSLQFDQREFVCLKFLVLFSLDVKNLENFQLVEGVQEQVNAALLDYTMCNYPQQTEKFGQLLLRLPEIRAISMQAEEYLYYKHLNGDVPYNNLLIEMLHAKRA
Chain of Steroidogenic factor 1 (Homo sapiens) (Q13285 whole entry, looked up, the tested form may be a part): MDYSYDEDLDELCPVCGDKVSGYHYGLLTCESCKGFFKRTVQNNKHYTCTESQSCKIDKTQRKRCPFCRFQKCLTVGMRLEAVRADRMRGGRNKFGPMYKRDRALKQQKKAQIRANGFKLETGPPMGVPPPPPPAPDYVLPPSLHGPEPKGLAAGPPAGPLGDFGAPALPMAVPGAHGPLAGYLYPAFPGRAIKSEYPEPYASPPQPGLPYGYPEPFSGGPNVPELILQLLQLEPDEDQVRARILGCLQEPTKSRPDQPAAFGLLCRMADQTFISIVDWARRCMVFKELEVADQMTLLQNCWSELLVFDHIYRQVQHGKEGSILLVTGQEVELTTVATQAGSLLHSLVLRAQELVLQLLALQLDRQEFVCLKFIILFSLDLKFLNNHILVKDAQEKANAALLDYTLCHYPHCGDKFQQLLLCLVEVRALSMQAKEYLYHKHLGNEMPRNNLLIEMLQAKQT
Chain of Nuclear receptor coactivator 1 (Homo sapiens) (Q15788 whole entry, looked up, the tested form may be a part): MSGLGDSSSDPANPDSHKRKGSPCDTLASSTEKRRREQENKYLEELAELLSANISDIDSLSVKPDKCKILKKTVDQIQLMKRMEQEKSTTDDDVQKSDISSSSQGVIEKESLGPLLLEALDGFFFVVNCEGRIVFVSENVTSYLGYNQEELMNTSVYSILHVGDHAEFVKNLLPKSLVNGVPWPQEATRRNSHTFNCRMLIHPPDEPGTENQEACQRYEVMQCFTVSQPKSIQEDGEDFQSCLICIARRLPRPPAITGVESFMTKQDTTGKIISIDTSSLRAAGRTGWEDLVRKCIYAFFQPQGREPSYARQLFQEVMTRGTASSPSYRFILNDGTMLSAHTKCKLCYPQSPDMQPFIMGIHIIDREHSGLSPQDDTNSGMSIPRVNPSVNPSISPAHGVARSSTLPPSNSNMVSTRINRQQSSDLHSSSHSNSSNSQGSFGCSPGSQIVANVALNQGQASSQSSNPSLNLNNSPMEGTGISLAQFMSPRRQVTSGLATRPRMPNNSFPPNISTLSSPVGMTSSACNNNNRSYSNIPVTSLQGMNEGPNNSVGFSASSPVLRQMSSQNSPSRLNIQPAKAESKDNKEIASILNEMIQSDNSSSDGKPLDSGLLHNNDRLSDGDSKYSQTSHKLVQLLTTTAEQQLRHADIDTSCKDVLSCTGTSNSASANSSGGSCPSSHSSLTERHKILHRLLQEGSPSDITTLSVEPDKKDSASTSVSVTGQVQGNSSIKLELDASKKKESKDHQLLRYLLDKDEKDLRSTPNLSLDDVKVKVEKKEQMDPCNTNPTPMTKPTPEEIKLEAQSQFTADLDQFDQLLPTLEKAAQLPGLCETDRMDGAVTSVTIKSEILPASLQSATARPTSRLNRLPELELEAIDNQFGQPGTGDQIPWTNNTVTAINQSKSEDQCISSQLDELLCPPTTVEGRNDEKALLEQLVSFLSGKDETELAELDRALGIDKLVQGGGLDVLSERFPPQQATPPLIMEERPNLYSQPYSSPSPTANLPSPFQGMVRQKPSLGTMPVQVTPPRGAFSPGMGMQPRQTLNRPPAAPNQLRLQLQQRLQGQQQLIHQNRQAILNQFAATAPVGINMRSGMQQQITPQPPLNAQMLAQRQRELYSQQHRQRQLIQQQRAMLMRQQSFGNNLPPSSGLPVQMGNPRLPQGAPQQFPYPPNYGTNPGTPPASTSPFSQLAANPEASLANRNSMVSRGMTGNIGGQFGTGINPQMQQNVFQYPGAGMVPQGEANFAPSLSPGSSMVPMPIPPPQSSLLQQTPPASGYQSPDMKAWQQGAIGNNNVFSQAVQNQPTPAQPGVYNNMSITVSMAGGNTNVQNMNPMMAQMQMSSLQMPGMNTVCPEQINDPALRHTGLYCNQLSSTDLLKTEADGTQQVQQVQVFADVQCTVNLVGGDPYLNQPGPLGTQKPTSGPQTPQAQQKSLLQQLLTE
Chain of Photoreceptor-specific nuclear receptor (Homo sapiens) (Q9Y5X4 whole entry, looked up): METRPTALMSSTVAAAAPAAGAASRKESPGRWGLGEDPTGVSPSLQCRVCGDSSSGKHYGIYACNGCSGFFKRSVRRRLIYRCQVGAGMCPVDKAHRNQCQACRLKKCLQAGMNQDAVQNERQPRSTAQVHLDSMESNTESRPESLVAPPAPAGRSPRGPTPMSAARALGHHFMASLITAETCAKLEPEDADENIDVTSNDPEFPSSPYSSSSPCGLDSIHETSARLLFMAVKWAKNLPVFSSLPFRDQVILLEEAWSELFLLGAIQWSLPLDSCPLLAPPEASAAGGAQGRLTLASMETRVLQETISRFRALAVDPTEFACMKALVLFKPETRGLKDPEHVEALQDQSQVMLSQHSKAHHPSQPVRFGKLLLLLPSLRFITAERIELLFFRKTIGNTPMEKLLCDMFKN
Chain of COUP transcription factor 2 (Homo sapiens) (P24468 whole entry, looked up): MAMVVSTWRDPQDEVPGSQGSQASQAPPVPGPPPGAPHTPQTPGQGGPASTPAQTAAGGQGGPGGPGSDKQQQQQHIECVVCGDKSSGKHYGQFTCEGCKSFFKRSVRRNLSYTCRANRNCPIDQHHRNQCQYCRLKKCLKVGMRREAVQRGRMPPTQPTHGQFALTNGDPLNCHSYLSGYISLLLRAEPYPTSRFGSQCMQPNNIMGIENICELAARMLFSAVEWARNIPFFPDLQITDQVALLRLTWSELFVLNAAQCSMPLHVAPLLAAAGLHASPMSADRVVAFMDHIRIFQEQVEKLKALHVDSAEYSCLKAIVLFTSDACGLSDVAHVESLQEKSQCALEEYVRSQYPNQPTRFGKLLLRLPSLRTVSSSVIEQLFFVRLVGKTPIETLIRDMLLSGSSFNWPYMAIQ

Consider `COc1ccc(-c2[nH]ncc2CN(C)Cc2nonc2C)c(OC)c1`, for which the inhibition was -25% in [1] and -13.1% in [2].

Consider `Cc1ccc(S(=O)(=O)CC2CSc3nc4ccccc4n32)cc1` (stereo unspecified), for which the inhibition is -13.8% in assay [1]; 33.3% (active) in [2]; 22.6% in assay [3]; 65.3% (active) in assay [4]; 54.6% (active) in assay [5]; 50.7% (active) in [6].

`COc1ccc(NS(=O)(=O)c2cc(NC(=O)CC(C)(C)C)ccc2N2CCCC2)cc1`: the values for the inhibition in assay [1] and in assay [2] were -10.7% and -1.18%, respectively.

Turning to `COc1ccc(NS(=O)(=O)c2ccc(-c3cnc(C4CC4)o3)cc2)cc1OC`, the inhibition is -15.9% in [1]; 37.2% (active) in assay [2]; 53.2% (active) in assay [3]; 77.5% (active) in [4]; 78.8% (active) in [5]; 31.6% (active) in assay [6].

`CCCOc1ccc(Cc2c(Cl)nc(SC)nc2NC)cc1`: the inhibition is -9.8% in [1]; 24.6% in assay [2]; 94.6% (active) in assay [7]; 85.9% (active) in assay [8]; 4.85% in assay [3]; 54.9% (active) in assay [4]. For the same compound, the inhibition is 55.9% (active) in [5], 35.5% (active) in [6], 2.67% in assay [9] and 44.7% (active) in assay [10].

Turning to `CCOc1ccc(-c2cc(C(=O)Nc3ccc(C)c(NS(C)(=O)=O)c3)[nH]n2)c(C)c1`, the inhibition in [1] was -14%; in assay [2] it was 5.47%.

`COc1ccc(CNC(=O)c2cccc3c(-c4cccnc4)coc23)cc1OC`: the inhibition in assay [1] is -25.2%; in [2], 43.8% (active); in [3], 48.5% (active); in [4], 59.9% (active); in assay [5], 66.4% (active); in assay [6], 67.4% (active).

With `O=C(Nc1ccncc1)c1ccc(Cl)c(S(=O)(=O)N2CCc3ccccc32)c1`, the inhibition in [1] is -6.49%; in [2], 36.8% (active).

`O=C(Nc1ccc(Cl)c([N+](=O)[O-])c1)C(Sc1ccccc1)c1ccccc1` (stereo unspecified): the inhibition in assay [1] was -8.15%; in assay [2], 5.98%.

Take `CSc1nccc(Oc2cncc(Cl)c2)n1`: the inhibition is 8.08% in assay [1] and 5.07% in assay [2].

With `COCCn1c(SCCCC(=O)c2ccc(Br)cc2)nnc1-c1ccncc1`, the inhibition in assay [1] is -2.26%; in assay [2] it was 25.2%; in assay [3], 6.33%; in [4], 44.3% (active); in assay [5], 46% (active); in assay [6], 44.7% (active).

`Cc1cc(C)nc(-n2ncc(C#N)c2N)n1`: the inhibition in assay [1] was -18.5%; in [2] it was 5.06%.

`CCCCCCCCCCOC(=O)Cn1c(COc2ccccc2C)[n+](C)c2ccccc21`: the inhibition in assay [1] is -8.25%; in assay [2] it was 6.65%; in assay [3] it was -2.25%; in [4] it was 42.2% (active); in assay [5], 38.4%; in [6] it was 38.9% (active).

With `COc1ccc(CNC(=O)C(c2ccc(C)cc2)N(Cc2cccs2)C(=O)c2ccc3c(c2)OCCO3)cc1` (stereo unspecified), the inhibition is -13.9% in assay [1] and -1.62% in assay [2].

Take `CC(=O)NC(c1ccc(Cl)cc1Cl)c1ccc2cccnc2c1O` (stereo unspecified): the inhibition in assay [1] is 67.2% (active); in assay [2] it was 70.6% (active); in [3], 85.4% (active); in assay [4] it was 102% (active); in [5], 86.8% (active); in [6], 80.2% (active).

In the case of `COc1ccc(-c2coc3c(C(=O)NCc4ccc(OC)c(OC)c4)cccc23)c(C)c1`, the inhibition is -32% in assay [1]; 41.2% (active) in assay [2]; 28% (active) in assay [3]; 80.8% (active) in [4]; 49% (active) in [5]; 57.8% (active) in assay [6].

Turning to `Cc1ccc2c(c1)c(/C=C/c1cc[n+](C)cc1)c(C)n2C`, the inhibition in [1] is 32.9%; in [2], 57.1% (active); in assay [3] it was 59.6% (active); in assay [4], 91.4% (active); in assay [5] it was 81.1% (active); in assay [6] it was 80% (active).

In the case of `COc1ccc(NC(=O)C2Cc3c(-c4cccc(C(C)=O)c4)ccnc3O2)cc1OC` (stereo unspecified), the inhibition in [1] was -17.4%; in assay [2] it was 19.6%; in assay [3], 44% (active); in assay [4] it was 59% (active); in assay [5] it was 72% (active); in [6] it was 48.8% (active).

`NC(N)=N/N=C/c1ccc(Cl)c([N+](=O)[O-])c1`: the values for the inhibition in assay [1] and in [2] were -20.2% and -0.27%, respectively.

On to `COc1cccc(CNc2nc(NCc3cccs3)nc3ccsc23)c1`, for which the inhibition in assay [1] was -9.48%; in assay [2] it was 2.77%; in assay [7], 67.6%; in assay [8] it was 47.4%; in assay [9], -0.37%; in [10] it was 13.2%.

As to `Fc1ccc(NC(=S)N2CCCN(c3ccc(C(F)(F)F)cn3)CC2)c(F)c1`, the inhibition was -32.2% in assay [1]; 36.5% (active) in assay [2]; 26.6% in assay [3]; 57.6% (active) in assay [4]; 57.8% (active) in assay [5]; 51.6% (active) in [6].

Take `COc1ccc(NC(=O)C2Cc3c(-c4ccc5c(c4)OCO5)ccnc3O2)cc1OC` (stereo unspecified): the inhibition in assay [1] is 0.9%; in [2] it was 34% (active); in [3] it was 27.9% (active); in [4], 53.5% (active); in [5] it was 61.1% (active); in assay [6] it was 43.5% (active).

Take `CN(C)CCNc1ccc(CO)c2sc3ccc(O)cc3c(=O)c12`: the inhibition in assay [1] was 44.8%; in assay [2], 39.1% (active); in assay [3] it was 77% (active); in assay [4] it was 89.5% (active); in assay [5] it was 75.7% (active); in assay [6], 61.2% (active).
